Screens: PubChem BioAssay, Johns Hopkins Ion Channel Center
Rows were chosen to be rich in hits. Some 1.6% of all compounds tested hit in one or more screens of this group.
KCNQ2 inh: rat KCNQ2 potassium channel inhibitors, primary screen, cell-based, CHO-K1, FluxOR thallium flux, B-score; Potassium voltage-gated channel subfamily KQT member 2 (Rattus norvegicus), O88943; 20 min; hits give low values; B-score at 10 µM; 1.1% of 310,000 active;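 active means fluorescence ratio B-score at most minus 3 library SDs, with starting brightness B-score within 2 library SDs, cut at about -5.5 in these data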
Target sequence (O88943 whole entry, looked up): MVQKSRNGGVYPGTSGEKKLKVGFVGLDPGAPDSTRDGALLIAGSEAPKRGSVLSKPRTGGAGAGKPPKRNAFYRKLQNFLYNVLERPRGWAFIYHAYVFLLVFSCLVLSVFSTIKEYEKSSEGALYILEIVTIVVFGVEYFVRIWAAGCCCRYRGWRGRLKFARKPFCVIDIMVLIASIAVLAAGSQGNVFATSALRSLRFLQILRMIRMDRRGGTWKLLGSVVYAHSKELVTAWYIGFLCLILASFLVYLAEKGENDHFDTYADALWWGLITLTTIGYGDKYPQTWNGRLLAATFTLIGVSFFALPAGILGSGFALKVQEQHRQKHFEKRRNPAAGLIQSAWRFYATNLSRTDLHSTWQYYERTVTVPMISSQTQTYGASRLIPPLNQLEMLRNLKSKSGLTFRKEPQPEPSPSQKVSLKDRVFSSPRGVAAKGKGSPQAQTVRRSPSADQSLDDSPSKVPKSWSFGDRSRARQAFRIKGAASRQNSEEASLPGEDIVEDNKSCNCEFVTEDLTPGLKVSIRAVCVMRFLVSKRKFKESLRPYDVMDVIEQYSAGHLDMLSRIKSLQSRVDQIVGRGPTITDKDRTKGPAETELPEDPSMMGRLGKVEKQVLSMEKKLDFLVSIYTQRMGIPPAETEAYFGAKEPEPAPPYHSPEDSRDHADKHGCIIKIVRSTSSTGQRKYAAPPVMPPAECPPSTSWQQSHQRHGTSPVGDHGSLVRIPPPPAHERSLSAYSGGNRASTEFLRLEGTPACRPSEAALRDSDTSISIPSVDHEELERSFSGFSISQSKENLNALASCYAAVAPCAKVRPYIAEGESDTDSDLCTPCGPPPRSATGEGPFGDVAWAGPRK
KCNQ2 pot: potentiators of rat KCNQ2 potassium channel | Potassium voltage-gated channel subfamily KQT member 2 (Rattus norvegicus), O88943 | CHO-K1 KCNQ2, FluxOR thallium flux fluorescence; hits give high values | B-score at 10 µM | 0.54% of 310,000 active | AID 2239, 2010;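 active means fluorescence ratio B-score at least 3 SD of library B-scores, with initial fluorescence B-score within 3 of them, cut at about 5.3 in these data; same plate scores as AID 2156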;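 further: B-score of peak minus minimum over baseline fluorescence ratio after K+ and Tl+ stimulus; positive B-score means potentiation of KCNQ2 with more thallium influx and brighter signal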
Starred values were filed as active, the others as inactive; i = inactive; / = no result shown.

SMILES | KCNQ2 inh | KCNQ2 pot
Cc1nn(C(C)C(=O)NCCc2cccs2)c(=O)c2nn(-c3ccccc3)c(C)c12 (configuration not stated) | i | 0.67
CSc1c(CN2CCN(C)CC2)c2ccccc2n1C | i | /
O=C(NC(=S)NCCc1ccc(Cl)cc1)c1ccco1 | i | 1.92
CCN1CCN(S(=O)(=O)c2cc(OCC(=O)NC3CCCCC3)c(C)cc2Cl)CC1 | i | 10.8*
COc1ccc(NC(=O)CC2CCCC2)cc1S(=O)(=O)N1CCCCC1 | i | 1.65
O=C(COC(=O)c1cnccn1)c1cccc([N+](=O)[O-])c1 | i | /
CCC(C)(C)NC(=O)C1CCCN(S(=O)(=O)c2ccc3c(c2)CC(C)N3C(=O)C2CC2)C1 (configuration not stated) | i | /
COc1ccc(CN(C)CC(O)COc2ccc(C(=O)c3ccccc3)cc2)c(OC)c1OC (configuration not stated) | i | /
CCCCN(C(=O)c1ccc(S(=O)(=O)N2CCCC2)cc1)C1CCS(=O)(=O)C1 (configuration not stated) | i | 0.76
Cc1nc(N2CCN(c3ccccn3)CC2)c2c(C)c(C(=O)Nc3ccc(Br)cc3C)sc2n1 | -5.98* | -5.98
CCCCNC(=S)N/N=C/C1=CCC2CC1C2(C)C (configuration not stated) | i | 5.43*
COc1ccc(N2CCN(C(=O)CSc3ncnc4scc(-c5ccc(C)cc5)c34)CC2)cc1 | -5.6* | -5.6
COc1ccccc1CNC(=O)C1CCC(CNc2c(N3CCC(C)CC3)c(=O)c2=O)CC1 (configuration not stated) | i | /
O=S(=O)(Nc1ccc(F)cc1)N1CCOCC1 | i | /
Oc1ccc(NCc2cccc(OCc3ccc(F)cc3)c2)cc1 | -5.85* | -5.85
CC(C)CN(CCOc1cccc(N2C(=O)C3=C(CCCC3)C2=O)c1)CC(C)C | i | /
O=C(/C=C/c1ccc(Cl)c([N+](=O)[O-])c1)Nc1ccc(N2CCCC2)cc1 | i | 0.55
Cc1ccc(COCC(CC(C)C)N2CCN(C(=O)c3cccc(C(F)(F)F)c3)CCC2=O)cc1 (configuration not stated) | i | /
O=c1[nH]cnc2scc(-c3ccccc3)c12 | i | /
CCC(C)NCCOCCOc1ccc(Cl)c2ccccc12 (configuration not stated) | i | 0.24
COc1ccc(OC)c(NC(=O)c2cccc(NC(=O)c3ccccc3C(=O)O)c2)c1 | i | 0.69
CSCCC(NC(=O)c1ccccc1Cl)C(=O)N1CCN(C(c2ccccc2)c2ccccc2)CC1 (configuration not stated) | -7.16* | -7.16
O=C(Nc1ccccc1)C1Cc2ccccc2CN1C(=O)c1ccco1 (configuration not stated) | i | /
O=C(NC(NC1CCS(=O)(=O)C1)C(=O)c1cccs1)c1ccccc1 (configuration not stated) | i | /
COC(=O)C(Cc1ccc(OC(=O)c2ccccc2C)cc1)N1Cc2ccccc2C1=O (configuration not stated) | -5.86* | -5.86
SMILES | KCNQ2 inh | KCNQ2 pot
Cc1nn(C(C)C(=O)NCCCN(Cc2ccccc2)C(C)C)c(=O)c2c1sc1ccccc12 (configuration not stated) | i | 0.8
CCCCOc1ccccc1C(=O)NNC(=S)NC(=O)c1ccccc1[N+](=O)[O-] | i | /
CCOc1ccc(N(CC(=O)N2CCN(Cc3ccccc3)CC2)S(C)(=O)=O)cc1 | i | 0.74
CCc1nc2ccccc2c(C(=O)OCC(=O)NCc2ccc3c(c2)OCO3)c1C | -5.85* | -5.85
CCN(CC)C(=O)CSc1nc(-c2ccc(C)cc2)nc2c1COC(C)(C)C2 | -7.42* | -7.42
COc1ccc(/C=N/N2CCN(c3ccccc3OC)CC2)cc1Br | i | /
Cc1[nH]c(C)c(S(=O)(=O)NCc2ccc(OC(C)C)cc2)c1C(=O)N1CCCC1 | -5.65* | -5.65
CCOc1ccc(NC(=O)c2c[nH]n3c(=O)cc(C4CCN(C(=O)OC(C)(C)C)CC4)nc23)cc1 | i | 8.55*
Nc1nc(Cl)nc2ncn(Cc3ccccc3)c12 | i | /
Cn1cnc2c(NCc3ccco3)ncnc21 | -6.95* | -6.95
CCN(Cc1ccccc1)C(=O)CCc1nc(CN2CCN(C(=O)c3ccc([N+](=O)[O-])cc3)CC2)no1 | i | /
COc1ccc(/C(N)=N/OC(=O)CSc2ccccc2)cc1OC | -6.03* | -6.03
COc1ccc(CCC(=O)NCCOc2ccccc2Cl)cc1 | i | /
CCCCNC(=S)Nc1ccc(Oc2ccccc2)cc1 | i | /
CCN(c1ccc(OC)cc1)S(=O)(=O)c1ccc2c(c1)CC(C)N2C(=O)C1CC1 (configuration not stated) | i | /
COc1ccc(-c2csc3ncnc(N4CCN(c5cccc(Cl)c5)CC4)c23)cc1 | -6.07* | -6.07
O=C(CCc1nnc(-c2ccc3c(c2)OCO3)o1)NC(c1cccnc1)C(F)(F)F (configuration not stated) | i | 0.89
Cn1cc(SCC(=O)N2CCOCC2)c2ccccc21 | i | /
COC(=O)c1cc(S(=O)(=O)Nc2cccc(C)c2C)cn1C | i | /
